From PubChem BioAssay
FBPA Giardia inh – inhibitors of Giardia lamblia fructose-1,6-bisphosphate aldolase | purified Giardia FBPA | Potency, µM (titrated, usually from 59.6 µM), most hits filed as inhibitors | actives 0.71% (n = 290,000); also: nearly all actives have a fitted effect of over 55% in size
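Giardia FBPA (40 nM reagent) was preincubated 10 min at RT with compound (up to 57.5 uM final), then substrate plus GAPDH/TPI/NAD/arsenate coupling system with diaphorase/resazurin was added; resorufin fluorescence (525/598 nm) was read after 20 min.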
AmpC no deterg – AmpC beta-lactamase inhibition without detergent. Potency, µM (titrated, usually from 57.1 µM), most hits filed as inhibitors. AmpC nitrocefin hydrolysis, absorbance 480 nm, 0.0001% Triton. actives 0.52% (n = 330,000). P00811; also: nearly all actives have a fitted effect of over 20% in size
Target sequence (P00811 whole entry, looked up): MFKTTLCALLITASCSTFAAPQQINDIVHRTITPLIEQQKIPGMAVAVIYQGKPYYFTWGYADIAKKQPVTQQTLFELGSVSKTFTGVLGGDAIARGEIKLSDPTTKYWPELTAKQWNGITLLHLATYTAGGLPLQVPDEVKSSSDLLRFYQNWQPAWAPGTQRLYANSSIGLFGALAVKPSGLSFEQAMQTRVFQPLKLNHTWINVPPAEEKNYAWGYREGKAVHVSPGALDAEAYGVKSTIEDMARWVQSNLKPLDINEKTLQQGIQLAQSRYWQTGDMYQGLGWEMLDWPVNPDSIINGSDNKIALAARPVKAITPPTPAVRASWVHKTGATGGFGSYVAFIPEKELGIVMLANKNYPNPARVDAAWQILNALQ
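AmpC (5.3 nM in the dispensed reagent) in 20 mM phosphate pH 7.0 with 0.01% (detergent screen) or 0.0001% Triton X-100 was preincubated with compounds for 15 min at room temperature. Nitrocefin was then added from an 800 uM solution, and hydrolysis was followed at 480 nm.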
AmpC inh detg – AmpC beta-lactamase inhibition with detergent present. P00811. AmpC hydrolysis of nitrocefin, absorbance 480 nm, 0.01% Triton. Potency, µM (series often up to 114 µM), usual class: inhibitors. actives 0.041% (n = 370,000). AID 485294; also: nearly all actives have a fitted effect of over 25% in size
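AmpC (5.3 nM in the dispensed reagent) in 20 mM phosphate pH 7.0 with 0.01% (detergent screen) or 0.0001% Triton X-100 was preincubated with compounds for 15 min at room temperature. Nitrocefin was then added from an 800 uM solution, and hydrolysis was followed at 480 nm.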
SARS PLP yeast – blocks SARS-CoV papain-like protease in a yeast assay. S. cerevisiae expressing SARS-CoV PLpro, growth rescue. Potency, µM (series often up to 32.9 µM), hits mostly activators. actives 0.19% (n = 330,000); calls by dose curve; also: nearly all actives have a fitted effect of over 55% in size
A number is an active result; i = inactive; ? = inconclusive; nt = no result shown; ! = not active in a repeat; [ ] = dose if it differs, or a comment. Hits are enriched below; roughly 1.1% of the tested compounds scored in any of these assays. Unless noted, calls follow the shape of the dose curve; as a rule, active = well fitted curve in the direction sought with a large enough effect; inconclusive = small, poorly fitted or top-dose-only effect, or another doubt; inactive = no such curve, though single readings can be large; an effect the other way counts as inactive or inconclusive.

SMILES	FBPA Giardia inh	AmpC no deterg	AmpC inh detg	SARS PLP yeast
O=C(NCc1ccccc1F)C(=O)NCC1CCCN1S(=O)(=O)c1ccccc1 (configuration not stated)	nt	35µM	?	i
COCCCNC(=O)Cn1c(=O)n(-c2cccc(C)c2)c(=O)c2c1c1cc(C)ccc1n2C	nt	nt	i	nt
CC1CCCN(C(=S)SCC(=O)c2cc(Br)cc(Br)c2O)C1 (configuration not stated)	i	i	i	i
Cc1nn(C)c2c1c(C(F)(F)F)cc(=O)n2CC(=O)NCc1ccccc1Cl	nt	nt	i	nt
O=C(N/N=C/C=C\c1ccccc1[N+](=O)[O-])c1cc(-c2ccc3ccccc3c2)n[nH]1	i	10µM	i	i
CCc1ccccc1NC(=O)c1nnn(Cc2ccc(Cl)cc2)c1N	nt	nt	i	nt
Cc1ccc(NC(=O)C(=O)c2cc(C)n(-c3ccc(F)cc3)c2C)cc1C	nt	nt	i	nt
COc1ccc(-n2nc3cc(C)c(N)c(Br)c3n2)cc1	7.06µM	i	i	i
COc1ccc(/C=N/NC(=O)c2ccc(-c3ccccc3)cc2)cc1O	i	35µM	i	i
COc1ccccc1CNC(=O)CCCCn1c(=O)c2ccccc2n(CC(=O)Nc2cccc(Cl)c2)c1=O	nt	nt	i	nt
COc1cccc(C(=O)N2CCN(Cc3ccc4c(c3)OCO4)CC2)c1OC	i	i	i	i
O=C(O)c1ccnc(C(=O)O)c1	1.77µM	i	i	i
O=C(O)CC1(CC(=O)N2CCOCC2)CCCC1	i	i	35.5µM	i
CCCN=C(C)C1=C(O)c2ccccc2C1=O	i	i	i	i
COc1ccc(NC(=O)c2cc3c(=O)n(Cc4cccnc4)ccc3nc2C)c(OC)c1	nt	nt	i	nt
COc1ccc(NC(=O)CN2CCc3ccccc3C2)cc1S(=O)(=O)N1CCOCC1	i	i	i	i
COc1ccc(C(=O)Oc2ccc(/C=N/NC(=O)c3ccccc3OC)cc2[N+](=O)[O-])cc1	i	i	i	i
C=CCOC(=O)/C(=C/c1cccc2ccccc12)NC(=O)c1ccccc1	i	13µM	?	i
CCOc1ccccc1-n1nnc(-c2nsc(NC(=O)c3ccc(C)cc3)n2)c1C	nt	nt	i	nt
Cc1ccccc1CC(=O)N1CCN(C(=O)c2ccco2)CC1	i	i	i	i
O=c1[nH]c(=O)n(Cc2ccccc2)c(O)c1/C=N/NCCO	i	i	i	i
Cc1[nH][nH]c(=O)c1C(c1ccc(-c2ccc(Cl)cc2Cl)o1)c1c(C)[nH][nH]c1=O	13µM	i	?	i
CCN(CC)S(=O)(=O)c1ccc(N/N=C/c2cc(OC)c(OC)cc2OC)nc1	i	i	i	i
CCOc1ccccc1CNC(=O)Cn1nc(C)c2nn(-c3ccc(Cl)cc3)c(C)c2c1=O	nt	nt	i	nt
CC(=O)c1ccc(NC(=O)C2=CC(c3ccc(C)cc3)=NS(=O)(=O)N2C)cc1	nt	nt	i	nt
SMILES	FBPA Giardia inh	AmpC no deterg	AmpC inh detg	SARS PLP yeast
Cc1ccc(CCNC(=O)c2ccc3c(c2)c(C)c(C)n3Cc2ccccc2)cc1	nt	nt	i	nt
CCOC(=O)N1CCC(c2cc(=O)n3[nH]c(C)c(-c4ccc(F)cc4)c3n2)CC1	i	25.1µM	?	i
O=C(c1cccs1)N1N=C(c2ccccc2)CC1c1ccccc1O (configuration not stated)	i	15.8µM	i	i
O=C(OCc1ccccc1)/C(=C/c1cccc2ccccc12)NC(=O)c1ccccc1	i	i	i	i
CCOc1ccc(C=NNc2ccc(S(=O)(=O)Nc3ccccc3C(=O)O)cc2[N+](=O)[O-])cc1	nt	28.2µM	nt	i
CCOC(=O)c1c(OCC)[nH]c2c1cc(O)c1ccccc12	20µM	i	i	i
COc1cc(NC(=O)C2CCC(CNc3c(N4CCCCC4)c(=O)c3=O)CC2)cc(OC)c1 (configuration not stated)	i	50.1µM	?	i
COc1cc(NC(=O)CC2C(=O)N(c3ccc(Cl)cc3)C(=O)N2Cc2cccs2)cc(OC)c1 (configuration not stated)	nt	nt	i	nt
Cc1ccc(C)c(NC(=O)CSc2nc(N)c(NC(=O)c3cccs3)c(=O)[nH]2)c1	i	14µM	i	i
CN(C)c1ccnc(C(=O)O)c1	i	i	i	i
O=C(CSc1nccc(-c2cccs2)n1)Nc1cccc(Cl)c1Cl	i	i	i	i
O=C(C1=C(O)C(=O)N(CCc2ccccc2)C1c1ccncc1)c1cc2ccccc2o1 (configuration not stated)	i	i	i	i
Cc1ccc(NC(=O)c2oc3ccccc3c2NC(=O)C23CC4CC(CC(C4)C2)C3)cc1	nt	nt	i	nt
